# In PubChem BioAssay:
# For part of these data: Measured potencies and affinities stand elsewhere. Activity calls are given as the source filed them.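 Rule for the calls, unless noted: active = thallium flux through the channel raised or lowered by more than 3 SD from vehicle-only wells, actives on both sides; inactive = the rest.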
# Experiments:
# [1] = growth inhibition, single agent or in combination, cell-based, chromothripsis tumors, cisplatin or BGB combos (AID 1671449; in the data active = inhibition above about 80%;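 note: cells exposed for 96 hours; 0% = vehicle DMSO and 100% = killing by high DMSO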); details: LFS_MB_P medulloblastoma cells
# [2] = growth inhibition, single agents and combos, ICB984, cell-based, cisplatin or BGB combos, synergistic combos for chromothripsis tumors (AID 1671451; call rule not given here;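 note: cells exposed for 96 hours before readout; 0% = vehicle DMSO and 100% = killing by high DMSO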); details: ICB984 medulloblastoma cells, drug combinations, stronger effect = higher value
# [3] = yeast 75Q aggregation reduction – 75Q-TubU reporter (AID 1593); details: Yeast 75Q polyglutamine aggregation reporter
# [4] = restoration of touch response, mutant HTT neurons – whole organism, C. elegans mechanosensory neurons, N-terminal huntingtin (AID 1599); details: C. elegans polyQ-huntingtin mechanosensory neurons, stronger effect = higher value
# [5] = blockers of cytochrome c efflux from mitochondria – biochemical, purified mitochondria (AID 1603); details: stronger effect = lower value;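 note: mouse liver mitochondria challenged with calcium chloride; signal normalized to the plate average as 100%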
# [6] = polyglutamine aggregate formation blockers (AID 1604); details: polyglutamine-induced protein aggregation inhibition assay; stronger effect = higher value; tested at 2.5 µM
# [7] = glutamate transport activators, MN-1 cells, MN-1 cell line (AID 1612); details: MN-1 motor neuron cells, stronger effect = higher value;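 note: tested at 1 µM final; 0% = mean of DMSO vehicle wells on each plate; positive means more glutamate uptake than control and negative means less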
# [8] = 75Q-TubH aggregate inhibition, S. cerevisiae, yeast (AID 1616); details: S. cerevisiae 75Q-TubH polyglutamine aggregation suppression; stronger effect = higher value
# [9] = tested on: F380Y; experiment: BK channel mutant inhibitors and activators – cell-based, U2OS BacMam, thallium flux, beta subunits, selectivity assay, profiling panel (AID 1259406); details: U2OS BacMam BK variants, at 30 µM;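 note: initial slope of Thallos dye fluorescence rise after thallium is added; log ratio against the mean of 0.3% DMSO vehicle wells on the same plate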
# [10] = tested on: F380Y/beta1; experiment: as above; details: U2OS BacMam BK variants, at 30 µM
# [11] = tested on: F380Y/beta2Delta; experiment: as above; details: U2OS BacMam BK variants, at 30 µM
# [12] = tested on: F380Y/beta4; experiment: as above; details: U2OS BacMam BK variants, at 30 µM
# [13] = molecular target: Calcium-activated potassium channel subunit alpha-1 (Homo sapiens) + Leucine-rich repeat-containing protein 26 (Homo sapiens) (UniProt Q12791+Q2I0M4); experiment: as above; details: U2OS BacMam BK variants, F380Y/Slo1WT/gamma1, at 30 µM
# [14] = tested on: R275C; experiment: as above; details: U2OS BacMam BK variants, at 30 µM
# [15] = tested on: R275C/beta1; experiment: as above; details: U2OS BacMam BK variants, at 30 µM
# [16] = tested on: R275C/beta2Delta; experiment: as above; details: U2OS BacMam BK variants, at 30 µM
# [17] = tested on: R275C/beta4; experiment: as above; details: U2OS BacMam BK variants, at 30 µM
# [18] = tested on: R275C/Slo1WT/beta2; experiment: as above; details: U2OS BacMam BK variants, at 30 µM
# [19] = tested on: Neuropilin-2 / VEGF-C interaction (human); experiment: small molecules blocking Neuropilin-2/VEGF-C interaction – biochemical, microplate binding format, z-score (AID 743281; call rule not given here); details: microplate NRP2/VEGF-C binding assay; stronger effect = lower value
# [20] = modulation of C. elegans fzo-1 (AID 1259413; call rule not given here;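 note: fzo-1 mutant C. elegans worms in liquid wells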); details: C. elegans fzo-1 modulator screen, mean read-out; stronger effect = higher value
# Calcium-activated potassium channel subunit alpha-1 (Homo sapiens) + Leucine-rich repeat-containing protein 26 (Homo sapiens), sequence (Q2I0M4 whole entry, looked up, one chain of several): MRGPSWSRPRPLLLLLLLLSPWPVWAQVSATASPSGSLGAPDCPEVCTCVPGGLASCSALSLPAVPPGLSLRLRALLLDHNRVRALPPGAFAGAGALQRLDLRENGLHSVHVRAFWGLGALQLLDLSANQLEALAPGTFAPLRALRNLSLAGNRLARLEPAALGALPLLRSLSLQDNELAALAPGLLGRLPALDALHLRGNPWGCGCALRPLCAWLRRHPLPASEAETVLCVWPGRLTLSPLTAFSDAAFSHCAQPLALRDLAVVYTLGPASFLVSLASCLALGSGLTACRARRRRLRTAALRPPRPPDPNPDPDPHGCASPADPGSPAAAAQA
smiles,measurement,setting,value
Cn1c(CCCC(=O)O)nc2cc(N(CCCl)CCCl)ccc21,inhibition,"[1]; at 0.5 µM, stronger effect = higher value",-19.5% (inactive)
same,inhibition,"[1]; measured here: combination with BGB IC20, at 0.005 µM",-18.2%
same,inhibition,"[1]; measured here: combination with BGB IC40, at 0.005 µM",-30.6%
same,inhibition,"[1]; measured here: combination with BGB IC40, at 0.05 µM",-11.9%
same,inhibition,"[1]; measured here: combination with cisplatin, at 0.5 µM, stronger effect = higher value",-29.9%
same,inhibition,"[1]; measured here: combination with cisplatin, at 5 µM, stronger effect = higher value",-14.2%
same,inhibition,"[2]; BGB IC20 combo, at 0.005 µM",6.09%
same,inhibition,"[2]; BGB IC40 combo, at 0.005 µM",-55.7%
same,inhibition,"[2]; BGB IC40 combo, at 0.05 µM",-19.6%
same,inhibition,[2]; at 0.5 µM,-15.5% (inactive)
same,inhibition,"[2]; cisplatin combo, at 0.05 µM",-19.6%
same,inhibition,"[2]; cisplatin combo, at 0.5 µM",-24.4%
same,inhibition,"[2]; cisplatin combo, at 5 µM",-46.7%
same,inhibition,"[2]; measured here: 5 uM single agent, at 5 µM",-9.28%
CN(C)C(=S)SSC(=S)N(C)C,score,[3],0.02
same,rescue above control,[4],2.19
same,cytochrome c release ratio,[5],3.47
same,inhibition of aggregation,[6],-16.7%
same,glutamate uptake change,[7],7.76%
same,aggregation suppression score,[8],0.0152
O=C1CC[C@@]2(O)[C@H]3Cc4ccc(O)c5c4[C@@]2(CCN3CC2CC2)[C@H]1O5,log fold change Tl+ flux,[9],0.00675 (inactive)
same,log fold change Tl+ flux,[10],-0.0461 (inactive)
same,log fold change Tl+ flux,[11],0.00968 (inactive)
same,log fold change Tl+ flux,[12],-0.0353 (inactive)
same,log fold change Tl+ flux,[13],-0.0199 (inactive)
same,log fold change Tl+ flux,[14],-0.0442 (inactive)
same,log fold change Tl+ flux,[15],0.0294 (inactive)
same,log fold change Tl+ flux,[16],-0.0407 (inactive)
same,log fold change Tl+ flux,[17],-0.0587 (inactive)
same,log fold change Tl+ flux,[18],0.0463 (inactive)
COc1ccc2[nH]cc(CCN)c2c1,z-score,[19],0.413 (inactive)
same,mean signal,[20],258 (inactive)
same,log fold change Tl+ flux,[9],0.0218 (inactive)
same,log fold change Tl+ flux,[10],0.0119 (inactive)
same,log fold change Tl+ flux,[11],-0.052 (inactive)
same,log fold change Tl+ flux,[12],-0.0167 (inactive)
same,log fold change Tl+ flux,[13],-0.0293 (inactive)
same,log fold change Tl+ flux,[14],-0.061 (inactive)
same,log fold change Tl+ flux,[15],-0.0101 (inactive)
same,log fold change Tl+ flux,[16],-0.00391 (inactive)
same,log fold change Tl+ flux,[17],0.0135 (inactive)
same,log fold change Tl+ flux,[18],0.00615 (inactive)
O=c1ccc2cc(O[C@@H]3O[C@H](CO)[C@@H](O)[C@H](O)[C@H]3O)c(O)cc2o1,score,[3],1.12
same,rescue above control,[4],-7.81
same,cytochrome c release ratio,[5],0.85
same,inhibition of aggregation,[6],54.9%
same,glutamate uptake change,[7],18.9%
same,aggregation suppression score,[8],1
c1ccc2c3c([nH]c2c1)CNCC3,z-score,[19],-0.415 (inactive)
same,mean signal,[20],258 (inactive)
same,log fold change Tl+ flux,[9],-0.00245 (inactive)
same,log fold change Tl+ flux,[10],-0.00595 (inactive)
same,log fold change Tl+ flux,[11],-0.0184 (inactive)
same,log fold change Tl+ flux,[12],-0.0163 (inactive)
same,log fold change Tl+ flux,[13],0.00353 (inactive)
same,log fold change Tl+ flux,[14],0.0253 (inactive)
same,log fold change Tl+ flux,[15],-0.0273 (inactive)
same,log fold change Tl+ flux,[16],-0.0332 (inactive)
same,log fold change Tl+ flux,[17],-0.016 (inactive)
same,log fold change Tl+ flux,[18],-0.0345 (inactive)
CC(C)CC(N(C)C)C1(c2ccc(Cl)cc2)CCC1 (centres undefined),outcome,[19],inactive
same,z-score,[19],-0.0182 (inactive)
same,mean signal,[20],232 (inactive)
O=c1c2ccccc2[se]n1-c1ccccc1,score,[3],0.32
same,cytochrome c release ratio,[5],1.88
same,inhibition of aggregation,[6],72.2%
same,glutamate uptake change,[7],26.2%
same,aggregation suppression score,[8],0.00636
same,z-score,[19],0.167 (inactive)
same,mean signal,[20],217 (inactive)
COc1ccc(C[C@H]2NC[C@H](O)[C@H]2OC(C)=O)cc1,score,[3],0.1
same,rescue above control,[4],20.1
same,cytochrome c release ratio,[5],0.83
same,inhibition of aggregation,[6],100%
same,glutamate uptake change,[7],-57.2%
same,aggregation suppression score,[8],0.0246
NC(=O)CS(=O)C(c1ccccc1)c1ccccc1 (centres undefined),z-score,[19],0.787 (inactive)
same,mean signal,[20],263 (inactive)
same,log fold change Tl+ flux,[9],-0.0264 (inactive)
same,log fold change Tl+ flux,[10],0.0487 (inactive)
same,log fold change Tl+ flux,[11],0.0296 (inactive)
same,log fold change Tl+ flux,[12],0.00509 (inactive)
same,log fold change Tl+ flux,[13],-0.00311 (inactive)
same,log fold change Tl+ flux,[14],-0.0429 (inactive)
same,log fold change Tl+ flux,[15],0.0162 (inactive)
same,log fold change Tl+ flux,[16],0.0129 (inactive)
same,log fold change Tl+ flux,[17],0.0208 (inactive)
same,log fold change Tl+ flux,[18],0.0297 (inactive)
C=CCN1CC[C@]23c4c5ccc(O)c4O[C@H]2C(=O)CC[C@@]3(O)[C@H]1C5,log fold change Tl+ flux,[9],-0.039 (inactive)
same,log fold change Tl+ flux,[10],0.0814 (inactive)
same,log fold change Tl+ flux,[11],0.0141 (inactive)
same,log fold change Tl+ flux,[12],0.0525 (inactive)
same,log fold change Tl+ flux,[13],-0.00699 (inactive)
same,log fold change Tl+ flux,[14],0.034 (inactive)
same,log fold change Tl+ flux,[15],0.000161 (inactive)
same,log fold change Tl+ flux,[16],0.0302 (inactive)
same,log fold change Tl+ flux,[17],0.00421 (inactive)
same,log fold change Tl+ flux,[18],0.0157 (inactive)
C=C[C@H]1CN2CC[C@H]1C[C@H]2[C@H](O)c1ccnc2ccccc12,score,[3],1.18
same,rescue above control,[4],0.34
same,cytochrome c release ratio,[5],0.75
same,inhibition of aggregation,[6],48.7%
same,glutamate uptake change,[7],-2.27%
same,aggregation suppression score,[8],1.28
CC[C@@H](CO)NC(=O)[C@@H]1C=C2c3cccc4[nH]cc(c34)C[C@H]2N(C)C1,score,[3],1.38
same,rescue above control,[4],4.84
same,cytochrome c release ratio,[5],0.5
same,inhibition of aggregation,[6],24.4%
same,glutamate uptake change,[7],12.4%
same,aggregation suppression score,[8],1.32
Clc1ccc(COC(Cn2ccnc2)c2ccc(Cl)cc2Cl)c(Cl)c1 (centres undefined),score,[3],-0.06
same,rescue above control,[4],0
same,cytochrome c release ratio,[5],0.32
same,inhibition of aggregation,[6],80.3%
same,glutamate uptake change,[7],5.65%
same,aggregation suppression score,[8],0.00246
same,mean signal,[20],182 (inactive)
same,log fold change Tl+ flux,[9],-0.0473 (inactive)
same,log fold change Tl+ flux,[10],-0.101 (inactive)
same,log fold change Tl+ flux,[11],-0.0262 (inactive)
same,log fold change Tl+ flux,[12],-0.445 (active)
same,log fold change Tl+ flux,[13],0.0222 (inactive)
same,log fold change Tl+ flux,[14],-0.0411 (inactive)
same,log fold change Tl+ flux,[15],0.0424 (inactive)
same,log fold change Tl+ flux,[16],-0.0245 (inactive)
same,log fold change Tl+ flux,[17],0.0768 (inactive)
same,log fold change Tl+ flux,[18],0.0237 (inactive)
FC(F)(F)c1cccc(N2CCNCC2)c1,score,[3],1.15
same,rescue above control,[4],0
same,cytochrome c release ratio,[5],0.84
same,inhibition of aggregation,[6],50%
same,glutamate uptake change,[7],0.29%
same,aggregation suppression score,[8],1.16
same,z-score,[19],-0.497 (inactive)
same,mean signal,[20],282 (inactive)
same,log fold change Tl+ flux,[9],-0.0132 (inactive)
same,log fold change Tl+ flux,[11],0.0279 (inactive)
same,log fold change Tl+ flux,[13],-0.00699 (inactive)
same,log fold change Tl+ flux,[14],0.0139 (inactive)
same,log fold change Tl+ flux,[15],0.0717 (inactive)
same,log fold change Tl+ flux,[16],0.00655 (inactive)
COc1cc2c(cc1OC)[C@@]13CCN4CC5=CCO[C@H]6CC(=O)N2[C@H]1[C@H]6[C@H]5C[C@H]43,z-score,[19],-0.249 (inactive)
same,mean signal,[20],265 (inactive)
same,log fold change Tl+ flux,[9],0.0307 (inactive)
same,log fold change Tl+ flux,[10],-0.0206 (inactive)
same,log fold change Tl+ flux,[11],-0.0179 (inactive)
same,log fold change Tl+ flux,[12],0.0166 (inactive)
same,log fold change Tl+ flux,[13],-0.0482 (inactive)
same,log fold change Tl+ flux,[14],-0.0395 (inactive)
same,log fold change Tl+ flux,[15],0.0112 (inactive)
same,log fold change Tl+ flux,[16],-0.0452 (inactive)
same,log fold change Tl+ flux,[17],-0.00487 (inactive)
same,log fold change Tl+ flux,[18],-0.0314 (inactive)
CC[C@@]1(O)C(=O)OCc2c1cc1n(c2=O)Cc2cc3ccccc3nc2-1,score,[3],1.92
same,rescue above control,[4],0
same,cytochrome c release ratio,[5],0.94
same,inhibition of aggregation,[6],-7.84%
same,glutamate uptake change,[7],-25.7%
same,aggregation suppression score,[8],1.49
